PubChem BioAssay (NCI)
Compounds without any hit were thinned out: in the full panel of roughly 79,000, 15% have a hit. No stated cut-off is given here; in the data, active means growth inhibition above about 70%; inactive means the rest.

Assays:
[1] = NCI Yeast Anticancer Drug Screen. Data for the rad50 strain (AID 155);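 further: 0% = growth of vehicle-only cultures of the same strain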; conditions: S. cerevisiae rad50 strain growth inhibition; at 50.0 µM; active compounds read high
Procedure, shortened: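 Yeast carrying a defined DNA repair defect were exposed to test compounds, and growth was compared with vehicle-treated controls to give percent inhibition.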

[2] = NCI Yeast Anticancer Drug Screen. Data for the mec2-1 strain (AID 157); conditions: S. cerevisiae mec2-1 strain, at 50.0 µM, active compounds read high
Procedure, shortened: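 Yeast mec2-1 mutant treated with compound. Readout: growth inhibition vs vehicle controls.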

[3] = NCI Yeast Anticancer Drug Screen. Data for the sgs1 mgt1 strain (AID 161);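 further: 0% = growth of cultures given vehicle only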; conditions: S. cerevisiae sgs1 mgt1 strain, at 50.0 µM, active compounds read high
Procedure, shortened: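 Genetically altered yeast, compound exposure, growth inhibition relative to vehicle.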

[4] = NCI Yeast Anticancer Drug Screen. Data for the cln2 rad14 strain (AID 165);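 further: 0% = growth equal to vehicle treated cultures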; conditions: S. cerevisiae cln2 rad14 strain, at 50.0 µM, active compounds read high
Procedure, shortened: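 cln2 rad14 yeast strain; compound exposure; growth inhibition read vs vehicle controls.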

[5] = NCI Yeast Anticancer Drug Screen. Data for the bub3 strain (AID 167); conditions: S. cerevisiae bub3 mutant strain, at 50.0 µM, active compounds read high
Procedure, shortened: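 Compounds were applied to a genetically altered yeast strain carrying a cell-cycle control defect. Growth inhibition was scored against vehicle-treated controls.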

[6] = NCI Yeast Anticancer Drug Screen. Data for the mlh1 rad18 strain (AID 175); conditions: S. cerevisiae mlh1 rad18 strain growth inhibition; at 50.0 µM; active compounds read high
Procedure, shortened: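 Yeast w/ defined DNA-repair lesions; compound exposure; growth vs vehicle controls → % inhibition.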

Measured: growth inhibition

Cc1ccncc1.[O]=[Ge].[O]=[Ge].[O]=[Ge].[O]=[Ge].[O]=[Ge].[O]=[Ge][OH].[O]=[Ge][OH]
inactive: [1] -27.3% | [2] -35.4% | [3] -42.5% | [4] -23.1% | [5] -24.8% | [6] -30.1%

CC(=O)NNc1nc(C)c(C(=O)/C=C/c2ccc(/C=C/C(=O)c3sc(NNC(C)=O)nc3C)cc2)s1
inactive: [1] -29.6% | [2] -3.4% | [3] -37.6% | [4] 6.25% | [5] -13.2% | [6] -35.1%

C#CC(NC(C)(C)CC(C)(C)C)C(C)C (stereo unspecified)
inactive: [1] 31.1% | [2] 4.25% | [3] 0.55% | [4] 6.8% | [5] 4.1% | [6] 12.2%

O=C(CCl)OCC(CCl)OC(=O)CCl (stereo unspecified)
inactive: [1] -3.6% | [2] 29.1% | [3] 37.1% | [4] -15.2% | [5] 41.6% | [6] 0.6%

CCOC(=O)NC(C#N)=C(Cl)Cl
inactive: [1] 37.5% | [2] 47% | [3] 49% | [4] 14.1% | [5] 38.5% | [6] 43.6%

O=C(O)Cc1nc(Cl)ccc1Cl
inactive: [1] 16.1% | [2] -7.2% | [3] -0.3% | [4] -15.2% | [5] -1.25% | [6] -1.1%

O=C(/C=C/c1ccccc1)c1ccc(Oc2ccccc2)cc1
inactive: [1] -13.2% | [2] -12.8% | [3] -12.9% | [4] -39.5% | [5] 7.5% | [6] -14.8%

CCC(C)(C)c1ccc([N+](=O)[O-])cc1
inactive: [1] 18.3% | [2] 8.8% | [3] 27.4% | [4] 15.7% | [5] -0.65% | [6] 2.35%

COc1cc(Br)c(Br)cc1Br
inactive: [1] 6.8% | [2] 4.35% | [3] -17.7% | [4] 12.5% | [5] 4.9% | [6] 10.5%

CC(=O)NCC(C)(C)C
inactive: [1] 2.15% | [2] 10.8% | [3] -12.7% | [4] -16.2% | [5] -32% | [6] -12.8%

CCOC(=O)/C(C#N)=C(O)/C(=C\c1ccc(Br)cc1)NC(=O)c1ccccc1
inactive: [1] -29.9% | [2] -12.9% | [3] -24.2% | [4] 13.2% | [5] -4.25% | [6] -15.1%

Cc1c(Cl)cccc1NC(=O)OCCCc1ccccc1
inactive: [1] 1.5% | [2] 10.2% | [3] 15.6% | [4] -9.45% | [5] 9.35% | [6] 10.2%

COC1CC(N=[N+]=[N-])C(OC(=O)c2ccccc2)C(CBr)O1 (stereo unspecified)
inactive: [1] 22.4% | [2] 18.1% | [3] 22.6% | [4] -4.4% | [5] 7.4% | [6] 19.6%

CCOC(=O)NC1C2CC3C(C2)C31 (stereo unspecified)
inactive: [1] -54.6% | [2] -32.7% | [3] -29.4% | [4] -20.6% | [5] -52.4% | [6] -32.5%

COC(=O)C(C(=O)C(=O)Nc1ccc(C(F)(F)F)cc1[N+](=O)[O-])c1csc(-n2nc(-c3ccccc3)cc2-c2ccccc2)n1 (stereo unspecified)
inactive: [1] 19.9% | [2] 18.6% | [3] 42.5% | [4] -13.2% | [5] 23.4% | [6] 1.6%

CC12CC3C(CC1SCC(=O)O2)C3(C)C (stereo unspecified)
inactive: [1] -27.2% | [2] -1.1% | [3] -44.8% | [4] 1.4% | [5] -25.1% | [6] -26.2%

COc1ccccc1Nc1nc(NNC(=O)Cc2ccccc2)nc(NNC(=O)c2ccncc2)n1
inactive: [1] 27.4% | [2] 36.2% | [3] 25.3% | [4] 17.6% | [5] 22.7% | [6] 25.6%

CN(C)COC(=S)SCC(=O)O
inactive: [1] 8.4% | [2] -0.85% | [3] 2.6% | [4] -26.6% | [5] -3.05% | [6] -1.9%

O=C/C(Cl)=C\Nc1ccc(C(=O)O)cc1
inactive: [1] -0.25% | [2] 2.15% | [3] -0.2% | [4] -23.1% | [5] -0.4% | [6] -10.7%

COc1ccc(C2NCCCC2c2ccccc2)cc1 (stereo unspecified)
inactive: [1] -46.3% | [2] -29.4% | [3] -2.65% | [4] 14.8% | [5] -40.2% | [6] -11.1%

Cc1nc2cccc([N+](=O)[O-])c2n1CCCN(C)C
inactive: [1] 1.7% | [2] 6.5% | [3] 11.9% | [4] -8.9% | [5] 18.3% | [6] 10.1%
